Laboratory results: ChEMBL document CHEMBL3988442, “University of Dundee, Small-Polar-MMV Screening Library” (2021)
For some of these results: Potency and affinity values are given separately.

How the values were obtained:
Parameters in all cases: scale not given: direction of the effect not stated beside the values
[1] = biological target: Protein translocase subunit SecA (Escherichia coli (strain K12)) (UniProt P10408); experiment: Assay to Identify E. coli SecA ATPase Inhibitors; assay type: functional; settings: 30 µM
Chain of Protein translocase subunit SecA (Escherichia coli (strain K12)) (P10408 whole entry): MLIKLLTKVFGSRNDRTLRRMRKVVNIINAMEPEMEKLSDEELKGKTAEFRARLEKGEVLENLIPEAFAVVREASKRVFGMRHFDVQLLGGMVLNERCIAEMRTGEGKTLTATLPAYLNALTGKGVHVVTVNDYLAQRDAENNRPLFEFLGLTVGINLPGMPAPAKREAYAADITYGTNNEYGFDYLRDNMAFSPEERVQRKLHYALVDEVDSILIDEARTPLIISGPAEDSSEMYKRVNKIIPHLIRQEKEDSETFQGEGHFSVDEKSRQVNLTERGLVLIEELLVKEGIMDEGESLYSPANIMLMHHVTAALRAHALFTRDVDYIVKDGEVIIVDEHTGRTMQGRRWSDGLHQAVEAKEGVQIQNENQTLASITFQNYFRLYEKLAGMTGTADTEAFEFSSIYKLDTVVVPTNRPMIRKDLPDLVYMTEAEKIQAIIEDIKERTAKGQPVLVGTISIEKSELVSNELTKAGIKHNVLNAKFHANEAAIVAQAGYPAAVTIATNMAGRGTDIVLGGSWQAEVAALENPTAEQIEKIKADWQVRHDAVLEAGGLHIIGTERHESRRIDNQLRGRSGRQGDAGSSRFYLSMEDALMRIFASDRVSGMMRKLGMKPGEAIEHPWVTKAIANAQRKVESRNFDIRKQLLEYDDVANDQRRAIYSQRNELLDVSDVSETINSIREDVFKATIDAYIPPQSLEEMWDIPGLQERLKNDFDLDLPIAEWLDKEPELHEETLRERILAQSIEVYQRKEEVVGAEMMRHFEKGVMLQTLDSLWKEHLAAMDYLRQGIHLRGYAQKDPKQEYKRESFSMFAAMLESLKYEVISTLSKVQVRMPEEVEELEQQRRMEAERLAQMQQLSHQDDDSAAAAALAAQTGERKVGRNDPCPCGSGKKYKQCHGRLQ

[2] = biological target: T1, Ubiquitin-activating enzyme e1, putative (Leishmania donovani (strain BPK282A1)) (UniProt E9BSI1); experiment: Leishmania donovani Ubiquitin Activating Enzyme (LdE1); assay type: functional; settings: 30 µM
T1 sequence (whole entry): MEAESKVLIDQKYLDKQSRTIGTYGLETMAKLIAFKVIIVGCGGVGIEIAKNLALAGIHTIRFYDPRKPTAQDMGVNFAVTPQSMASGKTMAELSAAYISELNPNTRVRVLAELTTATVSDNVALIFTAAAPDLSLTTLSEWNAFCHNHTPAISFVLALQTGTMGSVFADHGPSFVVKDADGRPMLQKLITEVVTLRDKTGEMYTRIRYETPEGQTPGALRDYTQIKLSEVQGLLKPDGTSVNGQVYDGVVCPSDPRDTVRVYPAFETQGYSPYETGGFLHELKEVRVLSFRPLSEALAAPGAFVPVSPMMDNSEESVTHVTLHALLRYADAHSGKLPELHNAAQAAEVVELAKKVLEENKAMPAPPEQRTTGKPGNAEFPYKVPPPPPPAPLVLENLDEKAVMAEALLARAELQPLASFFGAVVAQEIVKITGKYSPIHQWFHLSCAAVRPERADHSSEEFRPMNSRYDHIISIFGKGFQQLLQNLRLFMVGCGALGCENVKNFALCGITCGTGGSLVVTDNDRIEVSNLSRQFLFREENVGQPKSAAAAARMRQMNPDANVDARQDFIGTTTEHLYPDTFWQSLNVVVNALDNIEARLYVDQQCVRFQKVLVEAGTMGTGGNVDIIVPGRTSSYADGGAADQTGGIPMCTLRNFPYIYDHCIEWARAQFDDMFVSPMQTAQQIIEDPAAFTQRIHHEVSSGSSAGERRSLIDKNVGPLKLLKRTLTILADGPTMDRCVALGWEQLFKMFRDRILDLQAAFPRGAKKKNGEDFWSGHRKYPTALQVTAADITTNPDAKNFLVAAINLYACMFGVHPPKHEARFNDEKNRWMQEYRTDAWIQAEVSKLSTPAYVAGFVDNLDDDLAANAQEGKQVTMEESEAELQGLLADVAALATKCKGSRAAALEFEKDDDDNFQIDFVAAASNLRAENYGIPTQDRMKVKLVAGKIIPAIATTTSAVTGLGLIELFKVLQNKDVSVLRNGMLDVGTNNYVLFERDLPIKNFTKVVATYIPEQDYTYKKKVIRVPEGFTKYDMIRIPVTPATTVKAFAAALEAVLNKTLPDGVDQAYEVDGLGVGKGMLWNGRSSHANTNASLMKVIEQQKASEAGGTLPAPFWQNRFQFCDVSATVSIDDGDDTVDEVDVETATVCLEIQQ

[3] = biological target: AMP-activated protein kinase, AMPK (Homo sapiens) (UniProt P54646+O43741+P54619+Q9UGJ0+Q9Y478+Q13131+Q9UGI9); experiment: AMP-dependent Kinase enzyme assay. An in vitro enzyme assay that detects ADP turnover that is directly proportional to AMPK activity. This uses naive AMPK that is activated during the assay with MK-8722; assay type: functional; settings: 30 µM
[4] = biological target: Sialic acid-binding Ig-like lectin 9 (Homo sapiens) (UniProt Q9Y336); experiment: Hs-Siglec9 ALPHAscreen SOP 20170721; settings: 10 µM
Chain of Sialic acid-binding Ig-like lectin 9 (Homo sapiens) (Q9Y336 whole entry): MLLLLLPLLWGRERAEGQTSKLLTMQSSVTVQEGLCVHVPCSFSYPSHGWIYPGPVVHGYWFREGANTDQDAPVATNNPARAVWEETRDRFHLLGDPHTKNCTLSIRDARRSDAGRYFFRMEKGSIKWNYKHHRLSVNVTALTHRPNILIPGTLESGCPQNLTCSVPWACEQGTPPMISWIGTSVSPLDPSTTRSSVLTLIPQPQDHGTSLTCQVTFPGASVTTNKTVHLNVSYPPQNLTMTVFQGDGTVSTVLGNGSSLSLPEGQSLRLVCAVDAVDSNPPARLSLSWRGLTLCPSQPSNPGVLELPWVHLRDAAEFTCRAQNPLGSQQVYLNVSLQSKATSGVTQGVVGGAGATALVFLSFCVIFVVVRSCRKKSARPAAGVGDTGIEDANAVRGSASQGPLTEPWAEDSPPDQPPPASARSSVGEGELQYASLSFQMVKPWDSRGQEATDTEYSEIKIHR

Trypanosoma cruzi = experiment: Trypanosoma cruzi phosphomannomutase and mannose-1-phosphate guanylyltransferase assay; assay type: functional; settings: 10 µM
[5] = biological target: T2, Arginase-2, mitochondrial (Homo sapiens) (UniProt P78540); experiment: in vitro enzyme assay to detect the production of urea directly proportional to the activity of Arginase II; assay type: functional; settings: 33.3 µM; note: in the data most compounds retested in dose-response had high values
T2 sequence (whole entry): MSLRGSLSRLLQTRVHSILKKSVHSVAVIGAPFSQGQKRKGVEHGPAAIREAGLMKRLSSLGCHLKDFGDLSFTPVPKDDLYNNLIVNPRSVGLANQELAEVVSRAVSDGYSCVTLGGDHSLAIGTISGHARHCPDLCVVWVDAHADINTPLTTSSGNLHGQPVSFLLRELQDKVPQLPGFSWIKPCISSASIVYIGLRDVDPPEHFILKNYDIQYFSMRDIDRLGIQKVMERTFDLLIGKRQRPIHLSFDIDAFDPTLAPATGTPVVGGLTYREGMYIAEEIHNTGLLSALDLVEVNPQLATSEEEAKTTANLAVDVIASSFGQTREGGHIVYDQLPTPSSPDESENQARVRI

[6] = biological target: T3, Proteasome subunit beta (Trypanosoma cruzi) (UniProt O96673); experiment: Trypanosoma cruzi proteasome chymotrypsin-like activity (TcProtChymo) assay.; note: in the data most compounds retested in dose-response had high values; assay type: functional; settings: 9.37 µM
T3 sequence (whole entry): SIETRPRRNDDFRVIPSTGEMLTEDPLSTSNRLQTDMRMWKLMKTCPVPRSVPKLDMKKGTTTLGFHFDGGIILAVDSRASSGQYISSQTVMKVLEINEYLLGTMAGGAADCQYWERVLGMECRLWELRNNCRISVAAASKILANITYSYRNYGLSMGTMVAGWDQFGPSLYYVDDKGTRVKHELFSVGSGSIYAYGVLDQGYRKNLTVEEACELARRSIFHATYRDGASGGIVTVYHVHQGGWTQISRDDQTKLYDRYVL

Homo sapiens = species: Homo sapiens; experiment: To identify inhibition of the IFN signalling (Jak-Stat) pathway via expression of an eGFP reporter gene under the control of an IFN-stimulated response element (ISRE) containing MxA promoter.; assay type: functional; settings: 30 µM
[7] = biological target: T4, Tyrosyl-tRNA synthetase, putative (Trypanosoma cruzi (strain CL Brener)) (UniProt Q4DSP6); experiment: Trypanosoma cruzi tyrosyl tRNA synthetase (TcYRS) _High Tyrosine SOP; assay type: functional; settings: 30 µM; note: in the data most compounds retested in dose-response had high values
T4 sequence (whole entry): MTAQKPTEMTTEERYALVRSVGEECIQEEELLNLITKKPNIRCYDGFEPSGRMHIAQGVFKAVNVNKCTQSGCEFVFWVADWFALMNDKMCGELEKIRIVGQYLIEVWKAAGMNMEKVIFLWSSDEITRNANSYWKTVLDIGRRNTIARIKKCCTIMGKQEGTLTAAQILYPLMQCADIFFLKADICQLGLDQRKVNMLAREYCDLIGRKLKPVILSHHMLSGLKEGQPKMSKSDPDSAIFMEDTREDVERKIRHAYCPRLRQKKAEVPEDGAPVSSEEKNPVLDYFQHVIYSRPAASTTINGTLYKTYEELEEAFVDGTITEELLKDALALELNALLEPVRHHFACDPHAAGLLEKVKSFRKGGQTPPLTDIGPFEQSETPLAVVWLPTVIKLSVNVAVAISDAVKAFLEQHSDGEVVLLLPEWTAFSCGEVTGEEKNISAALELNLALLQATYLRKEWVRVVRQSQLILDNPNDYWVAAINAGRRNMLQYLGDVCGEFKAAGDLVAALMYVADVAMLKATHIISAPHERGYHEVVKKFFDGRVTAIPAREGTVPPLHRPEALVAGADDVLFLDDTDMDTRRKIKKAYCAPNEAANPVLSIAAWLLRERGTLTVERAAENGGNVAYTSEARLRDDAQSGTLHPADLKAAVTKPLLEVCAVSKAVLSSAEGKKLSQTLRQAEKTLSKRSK

[8] = biological target: T4, Tyrosyl-tRNA synthetase, putative (Trypanosoma cruzi (strain CL Brener)); experiment: Trypanosoma cruzi tyrosyl tRNA synthetase (TcYRS) SOP; assay type: functional; settings: 30 µM
[9] = biological target: Chromo domain-containing protein 1 (Saccharomyces cerevisiae (strain ATCC 204508 / S288c) (Baker's yeast)) (UniProt P32657); experiment: ScCHD-1 Enzyme Inhibition Assay; assay type: functional; settings: 30 µM; note: in the data most compounds retested in dose-response had high values
Chain of Chromo domain-containing protein 1 (Saccharomyces cerevisiae (strain ATCC 204508 / S288c) (Baker's yeast)) (P32657 whole entry, the tested form may be a part): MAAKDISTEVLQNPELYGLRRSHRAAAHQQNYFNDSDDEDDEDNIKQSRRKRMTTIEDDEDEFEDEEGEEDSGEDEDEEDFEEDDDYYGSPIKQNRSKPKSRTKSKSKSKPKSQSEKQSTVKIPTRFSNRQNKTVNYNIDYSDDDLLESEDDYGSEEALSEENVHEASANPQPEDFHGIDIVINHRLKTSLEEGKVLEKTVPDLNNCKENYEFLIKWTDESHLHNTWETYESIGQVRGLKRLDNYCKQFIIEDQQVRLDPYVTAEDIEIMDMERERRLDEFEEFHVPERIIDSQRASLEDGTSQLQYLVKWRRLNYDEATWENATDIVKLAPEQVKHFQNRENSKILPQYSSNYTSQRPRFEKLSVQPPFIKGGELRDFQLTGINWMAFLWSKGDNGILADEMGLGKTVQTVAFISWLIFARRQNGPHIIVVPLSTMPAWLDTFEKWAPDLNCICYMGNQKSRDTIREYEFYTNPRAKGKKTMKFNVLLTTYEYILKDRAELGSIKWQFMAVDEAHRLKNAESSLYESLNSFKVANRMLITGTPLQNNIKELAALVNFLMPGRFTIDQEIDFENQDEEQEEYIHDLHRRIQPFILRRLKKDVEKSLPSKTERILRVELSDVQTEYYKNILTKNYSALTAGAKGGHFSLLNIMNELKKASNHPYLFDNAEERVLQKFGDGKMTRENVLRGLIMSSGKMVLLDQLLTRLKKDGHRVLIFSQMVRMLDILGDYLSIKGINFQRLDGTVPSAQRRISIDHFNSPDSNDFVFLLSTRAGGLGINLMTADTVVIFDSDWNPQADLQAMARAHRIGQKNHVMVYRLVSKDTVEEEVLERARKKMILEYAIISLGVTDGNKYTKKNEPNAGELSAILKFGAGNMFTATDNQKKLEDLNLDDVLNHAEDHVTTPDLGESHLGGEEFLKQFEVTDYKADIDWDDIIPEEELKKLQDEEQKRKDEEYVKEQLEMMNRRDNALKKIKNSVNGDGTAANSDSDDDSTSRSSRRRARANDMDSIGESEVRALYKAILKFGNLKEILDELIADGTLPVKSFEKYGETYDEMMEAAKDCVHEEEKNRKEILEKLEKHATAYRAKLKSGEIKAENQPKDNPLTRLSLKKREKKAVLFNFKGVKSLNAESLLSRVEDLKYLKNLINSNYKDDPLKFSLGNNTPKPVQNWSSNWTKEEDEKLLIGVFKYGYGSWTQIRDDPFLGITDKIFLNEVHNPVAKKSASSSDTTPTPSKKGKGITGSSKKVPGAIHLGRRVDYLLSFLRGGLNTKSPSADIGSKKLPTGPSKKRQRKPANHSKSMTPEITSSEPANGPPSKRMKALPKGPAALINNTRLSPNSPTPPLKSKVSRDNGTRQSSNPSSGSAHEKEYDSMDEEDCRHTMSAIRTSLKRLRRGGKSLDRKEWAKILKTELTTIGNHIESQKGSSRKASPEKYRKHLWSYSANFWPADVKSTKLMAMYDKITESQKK

SMILES	Percent Effect [1] [%]	Percent Effect [2] [%]	Percent Effect [3] [%]	Percent Effect [4] [%]	Percent Effect (Trypanosoma cruzi) [%]	Percent Effect [5] [%]	Percent Effect [6] [%]	Percent Effect (Homo sapiens) [%]	Percent Effect [7] [%]	Percent Effect [8] [%]	Percent Effect [9] [%]
CN(CCN1CCOCC1)C(=O)CCCc1ccccc1	-3.72	0	3.21	3.74	4.38	-3.55	13.9	-19	5.32	5.2	0.287
COCCN(Cc1ccc(F)cc1Cl)C(=O)c1ccc(=O)[nH]n1	-4.94	6.94	-10.2	29.6	4.37	6.18	10.3	-2.22	2.1	5.13	-5.81
COc1ncccc1NC(=O)N1CCC(CNC(C)=O)CC1	-3.02	5.33	-2.93	4.72	3.02	3.12	7.5	20.5	4.92	13.6	-8
N#Cc1ncn(CC(=O)Nc2cc(Cl)ccc2F)n1	-7.02	13.7	6.62	0.779	1.59	-4.79	1.8	-12.8	3.12	6.17	1.6
FC(F)(F)COCCN1CCN(c2ccc3nncn3n2)CC1	-4.65	10.4	0.707	9.49	4.87	-3.92	2.87	-15.5	5.83	14.6	-6.46
CC(C)(C)C(=O)NCCn1ccc(-c2ccncc2)n1	-2.96	2.74	-5.12	4.58	3.33	11.4	9.23	21.9	1.07	2.5	-2.64
O=C(CCNC(=O)C1CCCC1)NCc1cccnc1-n1cncn1	-4.32	15.8	-2.4	3.19	-1.21	-2.88	9.56	-0.451	14.3	25.9	-0.359
Cc1nc(COC[C@@H]2CC[C@H]3[C@H](CCN3c3ncccn3)O2)cs1	-0.526	0	-0.411	3.43	-0.394	4.89	15.2	8.36	4.25	1.28	2.8
CS(=O)(=O)NC[C@]12COC[C@H]1CN(C(=O)c1ccccc1)C2	-1.33	-52	-0.526	9.67	-4.63	0.645	-1.22	11.1	-79.4	-147	-6.34
CCCc1noc(CN2CCCC2c2ccsc2)n1 (stereo not given)	-2.78	-10.1	-1.69	-2.76	1.04	-8.37	3.19	11.1	0.493	1.27	6.54
c1cncc(OCC2CN(Cc3ccco3)Cc3nccn3C2)c1 (stereo not given)	-1.62	21.9	-8.03	11.2	4.17	0	16	6.3	10.4	23.5	-9.31
CCCn1[nH]cc/c1=N\C(=O)CN1CCc2c(nc(C(C)C)n2C)C1	-0.801	20.8	-5.35	-15.6	-2.06	-4.84	11.6	18.7	8.57	23.5	-19.2
CC(=O)Nc1nc(C(=O)N2CCCC(c3cc(C)[nH]n3)C2)cs1 (stereo not given)	-6.81	-28.9	-1.06	8.53	6.63	0.36	2.28	2.32	4.43	11.1	0.638
CCO[C@@H]1CO[C@@]2(CCCN(C(=O)COc3ccccc3OC)C2)C1	2.9	18.2	3.83	-2.8	0.888	8.39	8.7	25.1	6.35	16.7	-9.93
COc1cccc(N2CCN(C(=O)C(O)c3cccc(Cl)c3)CC2=O)c1 (stereo not given)	0.76	10.8	-5.94	-2.7	-3.48	-1.91	11.2	22.3	4.76	0	-1.09
Cc1n[nH]c(C)c1-c1cnc(CC2CCN(C)C2)cn1 (stereo not given)	-1.87	2.67	9.74	4.94	3.94	-3.5	0.793	-2.19	4.25	6.41	-1.01
NC(=O)CSCCC(=O)N1CCCC1c1ccsc1 (stereo not given)	-2.98	1.39	-4.14	8.9	4.76	19	4.74	13.9	3.16	7.69	-1.44
CCN(CC)C(=O)c1cc(C2CCCN2C)ccn1 (stereo not given)	-5.39	23	-2.48	-2.94	0.988	-2.55	15.4	-5.61	5.38	11.7	-12.8
O=C(O)C1(Cc2cc(-c3ccc(F)cc3F)no2)CCOCC1	-4.49	4.05	11	-5.88	-8.3	-9.51	14.2	6.33	-4.3	-1.3	-7.79
Cc1c(NC(=O)NCC(C)N2CCOCC2)cccc1OC(F)F (stereo not given)	-4.46	8.11	0.188	0.607	0.391	2.5	8.03	-7.17	14.8	-3.66	-5.4
